Bioassay records deposited in PubChem by National Center for Advancing Translational Sciences (NCATS).
Compounds with a hit are over-represented: about 4.7% of the library has one in this group of screens.
D1 ag – Allosteric Agonists of the Human D1 Dopamine Receptor: qHTS | HEK293 T-REx D1 cells, calcium flux, agonist mode | activation, % at 2 µM | 360,000 compounds, 1% hits | AID 504660, 2011; further: 0% is about no effect
Target sequence (P21728 whole entry, looked up): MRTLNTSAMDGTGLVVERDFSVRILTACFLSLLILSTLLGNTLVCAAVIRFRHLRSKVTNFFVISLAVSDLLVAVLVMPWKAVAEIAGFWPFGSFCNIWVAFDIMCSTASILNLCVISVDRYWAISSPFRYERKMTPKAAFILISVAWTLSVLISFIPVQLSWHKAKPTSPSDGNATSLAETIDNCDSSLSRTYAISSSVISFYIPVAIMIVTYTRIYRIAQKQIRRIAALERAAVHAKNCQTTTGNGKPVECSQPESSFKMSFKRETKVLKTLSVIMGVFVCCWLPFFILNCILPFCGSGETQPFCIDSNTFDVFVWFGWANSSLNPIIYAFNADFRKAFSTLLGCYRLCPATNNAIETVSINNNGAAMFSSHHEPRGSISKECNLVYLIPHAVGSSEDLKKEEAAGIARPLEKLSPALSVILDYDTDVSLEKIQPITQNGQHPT
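Agonism was scored from calcium flux recorded over 180 s (1 read/s) after pintool compound addition, following a 10-cycle baseline. Cells were inducible force-coupled HEK293 TREx D1, plated overnight at 30 C and loaded with no-wash calcium dye.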
TRHR ag – qHTS for Small Molecule Agonists and Allosteric Enhancers of Human TRH Receptor: Primary Screen for Agonists | TRHR cells, calcium flux fluo-8, FDSS agonist mode | 360,000 compounds, 0.18% hits | Thyrotropin-releasing hormone receptor (Homo sapiens), P34981 | activation, % at 2 µM | AID 493084, 2011; further: 0% is about no effect
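Agonist-mode FDSS calcium read (Ex 480/Em 530, 1 s cycles) in 1536-well TRHR cells with fluo-8 dye, after 10-cycle baseline and 23 nL compound addition; TRH at EC20 (10 nM final) added afterwards for the enhancer phase.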
D1 antag – Antagonist of Human D 1 Dopamine Receptor: qHTS; D(1A) dopamine receptor (Homo sapiens), P21728; activity change, negative = inhibition, % at 10 µM; HEK293 TREx D1 cells, calcium flux, dopamine EC80; active compounds read low; 360,000 compounds, 3.2% hits; in the data active means activity change below about -30%; further: on the % scale 0 is the no-effect control and ±100 the full control effect
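HEK293 T-REx cells expressing inducible, force-coupled D1 receptor; no-wash Ca dye, 30–90 min RT. Cmpd → 180 s read at 1 Hz → EC80 DA → 180 s read.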
D1 potentiator – Potentiators of Human D1 Dopamine Receptor: qHTS; 360,000 compounds, 0.036% hits; potentiation, % at 10 µM; AID 504651, 2011; D(1A) dopamine receptor (Homo sapiens), P21728; HEK293 TREx D1 cells, calcium flux, dopamine EC20 potentiation; in the data active means potentiation above about 30%; further: 0% is about no effect
TRHR enhancer – qHTS for Small Molecule Agonists and Allosteric Enhancers of Human TRH Receptor: Primary Screen for Enhancers; AID 493056, 2011; 360,000 compounds, 0.66% hits; enhancement, % at 2 µM; Thyrotropin-releasing hormone receptor (Homo sapiens), P34981; TRHR cells, fluo-8 calcium fluorescence, EC20 TRH enhancement; in the data active means enhancement above about 30%; further: 0% is about no effect
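Enhancer read-out: after compound pinning and an initial kinetic agonist-mode read, an EC20 of TRH (10 nM final) was injected and fluo-8 calcium signal (Ex 480/Em 530) followed at 1 s/cycle for 100 cycles in TRHR-expressing cells.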
An asterisk follows results filed as active; . = no result shown; ! = repeats disagree. Unless noted, no stated cut-off is given here; in the data, active means activation above about 30%; inactive means the rest.

SMILES | D1 ag | TRHR ag | D1 antag | D1 potentiator | TRHR enhancer
O=c1cc(-c2ccccc2)nc2nc(SCc3ccccc3)[nH]n12 | 1 | 0 | -32* | -7 | 1
Cc1ccc(S(=O)(=O)c2nc(NCCN(C)C)sc2Cl)cc1 | 6 | 0 | -37* | -8 | -2
C/C(=N\NC(=O)c1c[nH]c2ccccc12)c1ccc(C)o1 | 0 | 1 | -66* | -5 | 2
CC(/C=N/Nc1nc2ccccc2[nH]1)=C\c1ccccc1 | 0 | 0 | -42* | -7 | -4
Cc1nn(-c2ccccc2)c(Cl)c1CN(C(=O)CCl)c1ccc(Cl)cc1 | 2 | -1 | -57* | -8 | -18
COc1cccc(N=Nc2c(C)[nH]n(-c3ccccc3)c2=O)c1 | 3 | 0 | 1 | 9 | 3
COC(=O)Cc1c(C)c2ccc(OCC(=O)N3CCOCC3)cc2oc1=O | 1 | 1 | -32* | -1 | -4
Cc1ccc(C(=O)N2CC=C(c3ccccc3)CC2)s1 | 3 | -1 | 4 | 3 | 1
Cc1ccc(NC(=O)c2cc(CN3CCOCC3)on2)cc1Cl | 9 | 1 | -7 | -5 | 5
Cc1ccc(C(NC(=O)N2CCOCC2)=C(Cl)Cl)cc1F | -1 | -3 | -37* | -2 | 2
O=C(Cn1cc(SCc2cccc(Cl)c2)c2ccccc21)N1CCCCCC1 | 12 | 2 | 0 | -4 | -8
O=C(CNS(=O)(=O)c1ccccc1F)NNC(=O)c1ccc(Br)cc1 | 3 | 0 | -1 | 0 | 32*
Cc1cccc(C(=O)NCC(=O)OC(C)C(=O)Nc2ccc(Cl)cn2)c1 (configuration not stated) | -1 | 0 | 11 | -2 | -6
Cc1ccc(N2/C(=N/c3nc(C)cc(C)n3)NC(=O)CC2C(=O)O)cc1 (configuration not stated) | 2 | 1 | -4 | 2 | -6
O=C(NC1CCN(CCc2c[nH]c3ccccc23)CC1)c1ccccc1 | 67* | 0 | -83* | -18 | 1
CCOC(=O)N1CCN(C(=O)CS(=O)(=O)Cc2nc(-c3ccccc3C)oc2C)CC1 | 2 | -1 | -9 | 0 | -1
CC(C)(C)c1ccc(OCc2nnc(-c3ccccc3)o2)cc1 | 10 | 1 | -24 | -2 | -2
CCOC(=O)c1cccc(NC(=O)CCc2c(C)nc3cc(-c4ccc(Cl)cc4)nn3c2C)c1 | 3 | 0 | -2 | -2 | -3
O=C(NCCC1=CCCCC1)C(c1ccccc1)c1ccccc1 | 5 | 0 | -33* | -8 | -4
CC(C)OC(=O)NCCOC(=O)Nc1cccc(Cl)c1 | 22 | 0 | -31* | -9 | -4
CCC(=O)Nc1ccc(C(=O)N/N=C/c2cc(Br)c(OC)cc2OC)cc1 | 2 | 0 | -31* | -8 | 0
Nc1ccc2nc(-c3ccccc3)[nH]c2c1 | 3 | 0 | -6 | 0 | 1
Cc1cccc(-c2ccc3ncnc(NCc4cccc(F)c4)c3c2)c1 | 0 | -1 | -27 | 4 | -1
COc1cc(CN2CCc3ccc(NC(=O)CCc4ccccc4OC)cc3C2)ccc1O | 10 | 0 | -10 | -8 | 1
COc1cccc(/C=C/C(=O)NNC(=O)c2ccncc2)c1OC | 100* | 0 | -39* | -3 | -1
SMILES | D1 ag | TRHR ag | D1 antag | D1 potentiator | TRHR enhancer
O=C1c2cccc3c([N+](=O)[O-])ccc(c23)C(=O)N1Cc1cccnc1 | 13 | 9 | -40* | 2 | -9
O=C(O)CCc1ccc(-c2ccc(Br)cc2)n1-c1ccc(O)cc1 | 0 | -1 | 2 | 0 | 0
O=C(Cn1cc(SCc2ccccc2F)c2ccccc21)N1CCCCCC1 | 7 | 1 | 5 | -2 | -10
Cc1cccc(N2CCN(S(=O)(=O)c3ccc4[nH]c(=O)ccc4c3)CC2)c1C | 13 | 0 | -35* | -7 | -1
CN(C)S(=O)(=O)c1ccc(Cl)c(NC(=O)COC(=O)CCC(=O)c2cccs2)c1 | 7 | 0 | -6 | -6 | -3
CCc1ccccc1NC(=S)N(Cc1cccc(C)c1)c1cccnc1 | 5 | 0 | 14 | 1 | -2
Cn1cc(Br)c(C(=O)NNC(=O)c2ccccc2)n1 | 2 | 0 | 7 | -7 | 32*
COCCCNC(=O)C1CCN(c2nc(C)cc(C)n2)CC1 | 2 | 1 | 24 | 1 | 36*
CNC(=S)SCCOc1ccc(C)cc1 | 2 | 0 | -91* | -7 | 2
Cc1ccc(N(CC(=O)N2CCN(c3cc(C)ccc3C)CC2)S(=O)(=O)c2c(C)nn(C)c2C)cc1 | -1 | 0 | -12 | 0 | -8
CN1CCN(C(=O)c2cc(COc3ccccc3)on2)[C@@H](c2ccccc2)C1 | 6 | 1 | 3 | -2 | 3
COc1ccc(CCn2c(C3CCCCC3)nc3c(c(=O)c4ccccc4n3C)c2=O)cc1OC | 4 | -1 | 11 | 5 | -5
O=C(O)CCN1C(=O)/C(=C/c2ccc(-c3nc4ccccc4s3)o2)SC1=S | 28 | 1 | 98 | 5 | 7
COc1ccccc1NC(=O)CSc1nnc(-c2nonc2NC(C)=O)n1-c1ccccc1 | -3 | 0 | -2 | 0 | 2
COc1cc(CNC(C)(C)CO)ccc1OCC(=O)NC(C)(C)C | 0 | 0 | 15 | -5 | 0
COc1ccc(-c2ccc(=O)n(Cc3ccccc3)n2)cc1 | 0 | 0 | -24 | -2 | -1
CCC1CN(C(=O)Nc2ccccc2C(F)(F)F)c2ccccc2S1 (configuration not stated) | 1 | -1 | 0 | 0 | 9
Cc1ccc(S(=O)(=O)N(Cc2ccccc2)Cc2ccco2)cc1 | 11 | 3 | -31* | -9 | -1
O=C(c1ccccc1)c1ccc(OCC(O)CNCc2ccc(F)cc2)cc1 (configuration not stated) | 52* | 2 | -18 | -3 | 10
Cc1ccc(Cl)cc1NC(=O)N1CCN(C)c2ncccc21 | 4 | 2 | -4 | 0 | 2
Cc1cccc(-n2ncc3c(NCCN4CCOCC4)ncnc32)c1 | 1 | 0 | -3 | -3 | 19
